From PubChem BioAssay (NCI)
The panel holds about 83,000 compounds, 20% with a hit somewhere; the sample as a whole holds those more often.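 Treatment: one concentration, 48 hours, 96-well format. Scoring: percent growth, with anything below 10 considered active.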 Active and inactive are the calls of the source.

test system: HL-60(TB) leukemia; test: NCI-60 one-dose screen, 48 h (100 = growth as untreated, 0 = no growth, -100 = all killed); conditions: 10 µM unless noted

Structure (SMILES)	growth
NCCCOc1cc(Cl)ccc1NC(=O)c1cc2ccccc2cc1OCCCN	-73% (active)
Cc1ccc(Nc2cc(=S)nc(N)[nH]2)cc1C	92.6% (inactive)
CCCCCCN(C)Cc1ccc(OCCOc2ccc(CN(C)CCCCCC)cc2)cc1	-43.4% (active)
COC(=O)c1ccc2oc(NC(=O)c3ccc(N4CCOCC4)c([N+](=O)[O-])c3)nc2c1	96.7% (inactive)
COc1ccc(/C=C(/C(=O)N2CCCCC2)c2cc(OC)c(OC)c(OC)c2)cc1	-17.5% (active)
OCCNC(=S)Nc1ccc(-c2nc(N3C[C@H]4CC[C@@H](C3)O4)c3cccn3n2)cc1	38.2% (inactive)
Nc1nnc2cc(F)ccc2n1	107% (inactive)
O=C(c1c[nH]c2ccccc12)C(Sc1nc2ccccc2c(=O)[nH]1)c1ccccc1 (stereo not given)	93.1% (inactive)
COc1ccc(C(=O)N=Nc2c(O)n(C)c3ccccc23)cc1	99.4% (inactive)
COc1ccc2cc(C(C)C(=O)Nc3ccc(S(=O)(=O)Nc4cc(C)on4)cc3)ccc2c1 (stereo not given)	143% (inactive)
COc1ccc(S(=O)(=O)N(C(C)=O)c2ccccc2/C=C/c2cc[n+]([O-])cc2)cc1	-27.6% (active)
COC(=O)/C(CCC=C(C)C)=C1\[C@@H](OC(C)=O)C[C@@]2(C)[C@H]1C/C(=N/O)[C@H]1[C@@]3(C)CC/C(=N\O)[C@@H](C)[C@@H]3CC[C@@]12C	89.3% (inactive)
CCOC(=O)c1ccc(NC(=O)Nc2ncc(Cl)cc2Cl)cc1	95.5% (inactive)
COc1cccc2c1Cc1ccccc1-2	97.5% (inactive)
Cc1cc(C)nc(NC(N)=NCCc2ccccc2)n1	56.9% (inactive)
NC(=NCCCOc1ccc(F)cc1)Nc1ccc(I)cc1	72.6% (inactive)
Cc1ccc(NC(=O)c2sc3nc(C)c(Br)c(C)c3c2N)cc1	95.2% (inactive)
C#Cc1nc(Nc2cc(C)[nH]n2)c2ccccc2n1	-38.8% (active)
COc1ccc(/C=C/C(=O)NCCO)cc1	93.6% (inactive)
COC(=O)c1ccc2[nH]c(O)c(C(=Nc3ccc(N(C)C(=O)CN4CCN(C)CC4)cc3)c3cccc(OC)c3)c2c1	-35.9% (active)

Structure (SMILES)	growth
CSc1ccccc1C#C/C=C\C#Cc1ccccc1N1CCCC1=O	-33.4% (active)
CC1(C)c2ccccc2C(=O)C1(Br)Cc1ccccc1 (stereo not given)	9.51% (active)
O=C(CSc1ncc(-c2ccccc2)n1-c1ccccc1)Nc1ccc(-c2nc3ccccc3s2)cc1	100% (inactive)
COC(=O)c1cc2oc(/C=N/NC(=O)c3cc4oc(-c5cccc(C(F)(F)F)c5)cc4[nH]3)cc2n1Cc1ccccc1	69.9% (inactive)
Cn1ncc(CC(=O)O)c1-n1nnc2cc(Cl)ccc2c1=O	97.2% (inactive)
COC(=O)c1nc(=S)[nH]c(C(=O)OC)c1C(=O)c1ccc(Cl)c(Cl)c1	101% (inactive)
COc1cc(Cc2cc(-c3ccccc3)n[nH]c2=O)cc(OC)c1OC	53.4% (inactive)
CN(C)C/C=C/C(=O)Nc1cc2c(Nc3cccc(Cl)c3F)ncnc2cc1OCCOC(F)F	43.2% (inactive)
O=C1c2ccc3c4c(ccc(c24)C(=O)N1CCCCO)C(=O)N(CCCCO)C3=O	7.09% (active)
COc1cccc(-c2cnco2)c1OCc1c(C)c(COc2c(OC)cccc2-c2cnco2)c(C)c(COc2c(OC)cccc2-c2cnco2)c1C	76.4% (inactive)
CC(N)C(=O)NNc1n[nH]c(=S)n1N (stereo not given)	101% (inactive)
COc1ccc(NC(=O)CSc2oc(-c3ccccc3)nc2S(=O)(=O)c2ccc(Cl)cc2)c(OC)c1	49.4% (inactive)
Nc1ccccc1-c1n[nH]c(=O)[nH]c1=O	105% (inactive)
CCOC(=S)Sc1ccc([N+](=O)[O-])cc1[N+](=O)[O-]	-25.6% (active)
N/C(=N\C(N)=N\c1nc2ccccc2s1)c1ccnc(Cl)c1	1.2% (active)
CC(=O)OCC(=O)C1(O)C(C)CC2C3C=C(C)C4=Cc5c(cnn5-c5ccccc5)CC4(C)C3C(O)CC21C (stereo not given)	14.7% (inactive)
C=C1c2c(C)nn(-c3ccc(C#CCOC4OC(CO)C(O)C(O)C4O)cc3)c2N(C)C23C[C@H]1C1(C)c4c(C)nn(-c5ccc(C#CCOC6OC(CO)C(O)C(O)C6O)cc5)c4N(C)C(C)(C[C@H]12)C3 (stereo not given in full)	-22.8% (active)
COC1/C=C/OC2(C)Oc3c(C)c(O)c4c(O)c(c(/C=N/N(c5ccccc5)c5ccccc5)c(O)c4c3C2=O)NC(=O)C(C)=C/C=C/C(C)C(O)C(C)C(O)C(C)C(OC(C)=O)C1C (stereo not given)	53.1% (inactive)
Nc1ccc2[nH]c(-c3ccccc3)cc(=O)c2c1	88.2% (inactive)
C=CC(=O)N[C@@H](Cc1ccc(-c2cc(Cl)cc(Cl)c2)cc1)[C@@H](O)[C@H](O)C(=O)O	95.9% (inactive)
